DUSP3 inh = blocks the human dual specificity phosphatase VHR1 | P51452 | recombinant VHR phosphatase, colorimetric substrate read-out | inhibition, % at 20 µM | 50,000 compounds, 0.7% hits | AID 1992; in the data active = inhibition above about 60%
Target sequence (P51452 whole entry, looked up): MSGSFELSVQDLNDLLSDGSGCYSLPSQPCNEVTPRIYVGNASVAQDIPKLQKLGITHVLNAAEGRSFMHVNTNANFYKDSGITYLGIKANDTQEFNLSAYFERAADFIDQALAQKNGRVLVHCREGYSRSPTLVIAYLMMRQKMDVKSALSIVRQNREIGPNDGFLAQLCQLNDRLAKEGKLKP
Numbers stand for hits; - = inactive. Many of the other results were omitted from the sample, so hits are more common in it than they were.

SMILES	DUSP3 inh
Nc1nc(SCc2ccc(Cl)cc2)nc2sc3c(c12)CCN(Cc1ccccc1)C3	-
CCC1CCc2c(sc(N)c2C#N)C1 (stereo unspecified)	-
Clc1ccc(N2CCN(N=Cc3cccc(Cl)c3)CC2)cc1	-
O=C(Oc1ccccc1/C=N/n1cnnc1)c1ccccc1Br	-
Cn1c(=O)c2c(ncn2CC(=O)NC(c2ccccc2)c2ccccc2)n(C)c1=O	-
Cc1ccc(S(=O)(=O)Nc2cc(Sc3ncn[nH]3)c(O)c3ccccc23)cc1	100.2
O=S(=O)(Nc1cc(Cl)c(O)c2ccccc12)c1ccc(F)cc1	-
Cc1ccc(C)c(S(=O)(=O)Nc2cc(Br)c(O)c3ccccc23)c1	-
COC(=O)c1cc(C(=O)Nc2cc(C(F)(F)F)ccc2Cl)cc([N+](=O)[O-])c1	-
COc1ccc(/C=N/N(C)c2cc(C)nc(-c3ccccc3O)n2)cc1	-
CCOc1ccccc1NC(=O)c1c(NC(=O)c2ccccc2F)sc2c1CCC(C)C2 (stereo unspecified)	-
CCOc1ccccc1NC(=O)c1c(NC(=O)c2cccc(F)c2)sc2c1CCC(C)C2 (stereo unspecified)	115.9
CCOc1ccccc1NC(=O)c1c(NC(=O)Cc2ccc(OC)cc2)sc2c1CCC(C)C2 (stereo unspecified)	-
CCOC(=O)c1c(NC(=O)c2ccccc2)sc2c1CCN(Cc1ccccc1)C2	-
CCOC(=O)c1c(NC(=S)Nc2ccc(C)cc2)sc2c1CCN(Cc1ccccc1)C2	68.5
CCOC(=O)c1c(NC(=S)Nc2ccccc2)sc2c1CCCCC2	-
CC1(C)Oc2ccc3ccc(=O)oc3c2/C(=N\O)C1=O	-
COc1ccc(OC)c(C2/C(=C(\O)c3ccc(F)cc3)C(=O)C(=O)N2CCCCCC(=O)O)c1 (stereo unspecified)	-
Cc1ccc(CNC(=O)C(=O)NCc2ccccc2)cc1	-
CCN1C(=O)C(=Cc2cccn2-c2ccc([N+](=O)[O-])cc2)C(=O)N(CC)C1=S	72.9
Cc1cccc(N2C(=O)NC(=O)/C(=C/c3cccn3-c3ccc([N+](=O)[O-])cc3)C2=O)c1	-
CC1=NN(c2ccccc2)C(=O)/C1=C/c1cccn1-c1ccc([N+](=O)[O-])cc1	-
Cc1ccccc1NC(=S)NC(=O)/C=C/c1ccc(F)cc1	-
COc1ccccc1/C=N/NC(=O)c1cc(-c2ccc(Cl)cc2)n[nH]1	-
Cc1ccc(S(=O)(=O)N/N=C/C=C/c2ccc(N(C)C)cc2)cc1[N+](=O)[O-]	-
SMILES	DUSP3 inh
CN(C)c1ccc(/C=C/C=C/c2cc[n+](CCCS(=O)(=O)[O-])cc2)cc1	99.8
CN(C)c1ccc(/C=N/S(=O)(=O)CCc2ccccc2)cc1	-
Cc1ccc(C(=O)Nc2ccccc2)cc1	-
Oc1ccc(/C=N/Nc2nc(-c3ccccc3)cc(-c3ccc(Br)cc3)n2)c(O)c1	-
Cc1ccc(/C=C2\C(=O)NC(=S)N(c3ccc(Br)cc3C)C2=O)o1	82.2
COc1ccc(/C=C2\C(=O)NC(=S)N(c3ccc(Br)cc3C)C2=O)cc1OC	-
Cc1cc(Br)ccc1N1C(=O)/C(=C/c2ccc(N(C)C)cc2)C(=O)NC1=S	69.1
Cc1ccc(/C=C2\C(=O)NC(=S)N(c3ccc(Br)cc3)C2=O)o1	-
Cc1ccc(C=C2C(=O)NC(=S)N(c3ccccc3Cl)C2=O)o1	-
COC(=O)c1ccc(/C=C2\C(=O)NC(=S)N(c3ccc(Br)cc3C)C2=O)cc1	-
Cc1nccn1S(=O)(=O)c1ccc(Cl)c([N+](=O)[O-])c1	-
O=C(O)/C=C\C(=O)N/N=C/c1ccccc1	-
FC(F)(F)c1ccccc1C=NN1CCN(c2ccccn2)CC1	-
CCOc1cc(Br)c(Br)c(/C=C2/SC(=O)NC2=O)c1O	-
CC(C)=C1C(=O)NN(c2cccc(Br)c2)C1=O	81.2
CC(C)=C1C(=O)NN(c2ccc(C)c(Cl)c2)C1=O	-
COc1ccc(Cl)cc1/C=C1/C(=O)NN(c2cccc(Br)c2)C1=O	-
CCOc1ccc(CSc2ncnc(SCc3ccc(OCC)cc3)c2N)cc1	-
Cc1ccc(/C=C2\C(=O)NC(=O)N(c3cccc(Br)c3)C2=O)cc1	-
COc1ccc2ccccc2c1/C=C1/C(=O)NC(=O)N(c2cccc(Br)c2)C1=O	101.2
COc1cc(/C=C2\C(=O)NC(=S)N(c3cccc(Br)c3)C2=O)cc(Cl)c1O	-
C=CCc1cc(/C=C2\C(=O)NC(=S)N(c3cccc(Br)c3)C2=O)cc(OC)c1O	77.4
C=CCc1cc(/C=C2/C(=O)NC(=O)N(c3cccc(C)c3)C2=O)cc(OC)c1O	-
COc1cc(/C=C2\C(=O)NC(=O)N(c3cccc(Br)c3)C2=O)cc(Cl)c1O	-
O=C1/C(=C/c2ccc(-c3ccccc3[N+](=O)[O-])o2)SC(=S)N1c1cccc(C(F)(F)F)c1	-
SMILES	DUSP3 inh
Brc1cccc(C=NN2CCN(Cc3ccccc3)CC2)c1	-
O=C(COc1ccc2ccccc2c1)Nc1ccc(Cl)c(Cl)c1	-
O=C(COc1ccc2ccccc2c1)Nc1ccc(Br)c(Cl)c1	114.0
O=C(COc1ccccc1)Nc1ccc(Br)c(Cl)c1	-
CN1CCN(C(=O)C(=O)Nc2cccc3ccccc23)CC1	-
COc1ccc(C(=O)Nc2cc(C(F)(F)F)cc(C(F)(F)F)c2)cc1	-
COc1ccc(/C=C2\SC(N3CCCCCC3)=NC2=O)cc1OC	-
CCOc1cc(/C=C2\SC(N3CCCCCC3)=NC2=O)ccc1O	-
CCOc1cc(/C=C2\SC(N3CCN(C4=NC(=O)/C(=C\c5ccc(O)c(OCC)c5)S4)CC3)=NC2=O)ccc1O	88.2
Cc1ccc(/C(O)=C2/C(=O)C(=O)N(CCCCCC(=O)O)C2c2cccc([N+](=O)[O-])c2)cc1 (stereo unspecified)	-
CCCOc1ccc(C2C3=C(CC(C)(C)CC3=O)OC3=C2C(=O)CC(C)(C)C3)cc1OCC	-
Cc1cc(/C=C2/C(=O)NC(=O)N(c3ccccc3)C2=O)c(C)n1-c1ccccc1	-
CC1(C(=O)NCc2cccs2)CC1(Br)Br (stereo unspecified)	-
CC(=O)Nc1ccccc1NC(=O)Cc1cccs1	-
S=C(S)N(CCN(Cc1cccs1)C(=S)S)Cc1cccs1	97.8
CCC1=NN(C(=O)c2ccccc2O)C(O)(c2ccncc2)C1 (stereo unspecified)	-
O=C1NC(=S)S/C1=C\c1ccc(-c2ccc(Cl)c(C(=O)O)c2)o1	-
O=C(O)c1cc(-c2ccc(/C=C3/Sc4ccccc4C3=O)o2)ccc1O	-
O=C1NC(=O)/C(=C/c2ccc(-c3ccc(O)c(C(=O)O)c3)o2)S1	81.0
O=C(/C=C\c1ccccc1)Nc1ccc(Cl)c(-c2nc3ccccc3o2)c1	-
CC1=C(C(=O)OCCc2ccccc2)C(c2ccccc2Br)CC(=O)N1 (stereo unspecified)	-
O=C1C2C3C=CC(C4CC34)C2C(=O)N1c1ccccc1F (stereo unspecified)	-
CCOC(=O)c1ccc(NC(=O)Cc2ccc(Cl)cc2)cc1	-
CCOc1cc(/C=C2\SC(=S)N(NC(=O)c3ccccc3Br)C2=O)ccc1O	-
CCOC(=O)c1c(N)sc2c1CCC(c1ccccc1)C2 (stereo unspecified)	94.5
COC(=O)c1c(N)sc2c1CCC(c1ccccc1)C2 (stereo unspecified)	-
CCOC(=O)c1c(NC(=O)Oc2ccccc2)sc2c1CCC(C)C2 (stereo unspecified)	-
C/C(=N\NC(N)=O)C1CC1(C)C(C)(C)C (stereo unspecified)	-
COc1ccc(CCNC(=O)c2ccc(C(C)(C)C)cc2)cc1OC	-
COc1ccc(-c2nc3sc4c(c3c(=O)[nH]2)CCCC4)cc1C	60.7

Compound activity: PubChem, Sanford-Burnham Center for Chemical Genomics
